Test [1] is described as follows: qHTS assay to identify small molecule agonists of the peroxisome proliferator-activated receptor delta (PPARd) signaling pathway - cell viability counter screen (AID 743211). Note: nearly all actives have a fitted effect of over 55% in size. Note: potency is the fitted concentration of half-maximal effect. In outline: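 HEK293H PPARd-bla, 3000 cells/well; 5 h preincubation 37C/5% CO2; cpd in DMSO, 17 h 37C; B/G FRET substrate 2 h RT; CellTiter-Glo 30 min RT, luminescence.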
(In general: Quantitative high-throughput screening tests each substance at several concentrations.)

Test [2] has as its target Peroxisome proliferator-activated receptor delta (Homo sapiens) (UniProt Q03181). The experiment in a line: qHTS assay to identify small molecule agonists of the peroxisome proliferator-activated receptor delta (PPARd) signaling pathway (AID 743212; calls by dose curve). Summed up: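 Tox21 library screened in GeneBLAzer PPARd UAS-bla HEK293H cells. After compound treatment at 37 C, a FRET-based beta-lactamase substrate was applied for 2 h and fluorescence recorded.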

Test [3] shares this target. The experiment in a line: qHTS assay to identify small molecule antagonists of the peroxisome proliferator-activated receptor delta (PPARd) signaling pathway (AID 743215; active = well fitted inhibition curve with a large enough effect in the signal ratio in the repeat runs, not every such curve was filed as active; the % refers to the signal ratio;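 note: cells stimulated with agonist L165041 at 300 nM final during compound exposure; series mostly up to about 62 µM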). In outline:
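Agonist L165041 (300 nM final) added with compound to PPARd-bla HEK293H UAS-bla reporter cells; 17 h incubation at 37 C. Read-out: LiveBLAzer FRET substrate, 2 h at room temperature, fluorescence intensity.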

Test [4] in a line: qHTS assay to identify small molecule agonists of the farnesoid-X-receptor (FXR) signaling pathway - cell viability counter screen (AID 743218). Note: nearly all actives have a fitted effect of over 45% in size. Note: potency is the fitted concentration of half-maximal effect. In outline: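 Viability counter screen in the same wells: CellTiter-Glo luminescence, 30 min room-temperature incubation, measured after the beta-lactamase read. Cells were GeneBLAzer FXR-UAS-bla HEK 293T, compound-treated 16 h at 37C.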

Test [5] addresses Bile acid receptor (Homo sapiens) (UniProt Q96RI1). The experiment in a line: qHTS assay to identify small molecule agonists of the farnesoid-X-receptor (FXR) signaling pathway (AID 743220; active = well fitted activation curve with a large enough effect in the signal ratio in the repeat runs, not every such curve was filed as active; the % refers to the signal ratio). Summed up:
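FXR-UAS-bla HEK 293T cells carrying a UAS-driven beta-lactamase reporter were plated for 5 h at 37C/5% CO2, then exposed to DMSO-dissolved Tox21 10K compounds for 16 h at 37C. A LiveBLAzer B/G FRET substrate was loaded for 2 h at room temperature before fluorescence reading.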

Test [6] concerns the target Vitamin D3 receptor (Homo sapiens) (UniProt P11473). The experiment in a line: qHTS assay to identify small molecule agonists of the vitamin D receptor (VDR) signaling pathway (AID 743222; calls by dose curve). In outline:
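Agonist mode, beta-lactamase reporter: fluorescence from LiveBLAzer B/G FRET substrate (2 h, room temperature) read after 16 h compound treatment at 37 C of VDR-bla cells, which were pre-incubated 4 h after seeding.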

Test [7] shares this target. Description: qHTS assay to identify small molecule antagonists of the vitamin D receptor (VDR) signaling pathway (AID 743223; active = well fitted inhibition curve with a large enough effect in the signal ratio in the repeat runs, not every such curve was filed as active; the % refers to the signal ratio). In outline:
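Antagonist mode uses 1alpha,25-dihydroxyvitamin D3 at 3 nM final as stimulus. VDR-bla cells receive compounds in DMSO, incubate 16 h at 37C, then a beta-lactamase FRET substrate for 2 h at room temperature before fluorescence measurement.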

Test [8] is described as follows: qHTS assay to identify small molecule agonists of the endoplasmic reticulum stress response signaling pathway (AID 1159516; active = well fitted activation curve with a large enough effect in the signal ratio in the repeat runs, not every such curve was filed as active; the % refers to the signal ratio). Summed up:
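Ratiometric FRET readout (405 nm excitation; 460 and 530 nm emission) of a beta-lactamase gene driven by the ER stress response element, after 2 hr substrate loading. HeLa ESRE-bla cells were seeded overnight and treated with compounds for only 5 hr at 37 C.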

Test [9] can be described thus: qHTS assay to identify small molecule agonists of the endoplasmic reticulum stress response signaling pathway - cell viability counter screen (AID 1159517; calls by dose curve; note: series mostly up to about 61 µM; nearly all actives have a fitted effect of over 50% in size). Summed up: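 In parallel with the ESRE reporter read, cytotoxicity was scored by CellTiter-Glo luminescence (30 min, room temperature) on HeLa ESRE-bla cells dosed for 5 hr.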
For test [10], the target named is Nuclear receptor ROR-gamma (Homo sapiens) (UniProt P51449). The experiment in a line: qHTS assay to identify small molecule antagonists of the retinoid-related orphan receptor gamma (ROR-gamma) signaling pathway (AID 1159521; note: nearly all actives have a fitted effect of over 50% in size; note: potency is the fitted concentration of half-maximal effect). Summed up:
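CHO Tet-on RORγ, RORE-luc reporter. Cpd 2 h pre-incubation, then dox hyclate 1 uM final, 16 h, 37 C/5% CO2. ONE-Glo luminescence; decrease = antagonist.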

Test [11] is described as follows: qHTS assay to identify small molecule agonists of the AP-1 signaling pathway - cell viability counter screen (AID 1159525; calls by dose curve; note: nearly all actives have a fitted effect of over 55% in size; note: potency is the fitted concentration of half-maximal effect). In outline:
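Same-well cytotoxicity counter screen of the Tox21 10K library in ME-180 cells. The readout is ATP-dependent luminescence after 5 h compound treatment. Data are normalised to DMSO and tetra n-octyl ammonium bromide controls.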

Test [12] can be described thus: qHTS assay to identify small molecule agonists of the RXR signaling pathway - cell viability counter screen (AID 1159529). Note: nearly all actives have a fitted effect of over 50% in size. Note: potency is the fitted concentration of half-maximal effect. In outline: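 HEK 293T RXRa-bla cells, 2% CS-FBS; 5 h settle; cpd 16 h 37 C, 5% CO2; CellTiter-Glo 30 min RT, luminescence. Tetraoctyl ammonium bromide as positive control.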
A short description of test [13]: qHTS assay to identify small molecule antagonists of the peroxisome proliferator-activated receptor delta (PPARd) signaling pathway - cell viability counter screen (AID 743213). Note: nearly all actives have a fitted effect of over 50% in size. Note: potency is the fitted concentration of half-maximal effect. Summed up:
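PPARd-bla HEK293H cells were treated with compounds plus agonist L165041 (300 nM final) for 17 h at 37 C. Viability was then read in the same wells by CellTiter-Glo luminescence after 30 min at room temperature.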

A short description of test [14]: qHTS assay to identify small molecule antagonists of the farnesoid-X-receptor (FXR) signaling pathway - cell viability counter screen (AID 743221; active = well fitted cell-killing curve with a large enough effect in the repeat runs, not every such curve was filed as active; note: nearly all actives have a fitted effect of over 50% in size; note: potency is the fitted concentration of half-maximal effect). In outline: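 Luminescence from CellTiter-Glo measures cytotoxicity in GeneBLAzer FXR-UAS-bla HEK 293T cells. Cells were exposed to compounds with 50 uM chenodeoxycholic acid (final) for 16 h at 37 C, in wells also used for the reporter readout.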

The nature of test [15]: qHTS assay to identify small molecule agonists of the vitamin D receptor (VDR) signaling pathway - cell viability counter screen (AID 743224). Note: nearly all actives have a fitted effect of over 50% in size. Note: potency is the fitted concentration of half-maximal effect. Summed up:
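Counter screen run in the same wells as the VDR-bla reporter assay: CellTiter-Glo luminescence, 30 min at room temperature, after 16 h compound treatment at 37C of cells pre-plated for 4 h.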

Test [16] is described as follows: qHTS assay to identify small molecule antagonists of the retinoid-related orphan receptor gamma (ROR-gamma) signaling pathway - cell viability counter screen (AID 1159520). Note: nearly all actives have a fitted effect of over 50% in size. Summed up:
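Tet-on ROR gamma CHO cells were given compounds for 2 hr, then doxycycline hyclate at 1 uM final, and incubated 16 hr at 37 C. Viability was measured as ATP content by CellTiter-Glo luminescence.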

A short description of test [17]: qHTS assay to identify small molecule agonists of the AP-1 signaling pathway (AID 1159526; calls by dose curve).
In test [18] the target is Retinoic acid receptor RXR-alpha (Homo sapiens) (UniProt P19793). Description: qHTS assay to identify small molecule agonists of the RXR signaling pathway (AID 1159527; calls by dose curve; note: nearly all actives have a fitted effect of over 35% in size). In outline:
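Read-out: beta-lactamase FRET ratio (405 nm excitation, 460 and 530 nm emission) after 2 hr substrate loading at room temperature. Cells were RXR-alpha-UAS-bla HEK 293T treated with compounds for 16 hr in 2% charcoal-stripped FBS medium.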

Test [19] is described as follows: qHTS assay to identify small molecule antagonists of the vitamin D receptor (VDR) signaling pathway - cell viability counter screen (AID 743225). Note: nearly all actives have a fitted effect of over 50% in size. Note: potency is the fitted concentration of half-maximal effect. Summed up: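 Read-out: CellTiter-Glo luminescence measured 30 min after reagent addition at room temperature. Cells were VDR-bla HEK 293T exposed 16 h at 37C, 5% CO2, to compound with 3 nM final calcitriol agonist.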

The target in test [20] is Bile acid receptor (Homo sapiens) (UniProt Q96RI1). The experiment in a line: qHTS assay to identify small molecule antagonists of the farnesoid-X-receptor (FXR) signaling pathway (AID 743217; active = well fitted inhibition curve with a large enough effect in the signal ratio in the repeat runs, not every such curve was filed as active; the % refers to the signal ratio; note: potency is the fitted concentration of half-maximal effect). Summed up:
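Antagonist mode: chenodeoxycholic acid at 50 uM final stimulates a UAS-driven beta-lactamase reporter in HEK 293T FXR-bla cells during 16 h, 37C compound exposure. Read-out is FRET substrate fluorescence after 2 h at room temperature.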

Several values for one entry are separate records, joined by “and”; a condition that tells them apart may be missing. Equal entries are not always repeated. Inconclusive results are not listed. Some compounds were tested as several samples or in several runs, with calls that do not always agree. Activity calls are given as the source filed them. Unless noted, calls come from the whole dose curve; as a rule, active = well fitted curve in the direction sought with a large enough effect in the repeat runs; inconclusive = weak or mixed curves; inactive = no such curve, though single readings can be large; an effect the other way counts as inactive or inconclusive.

Sequence of Retinoic acid receptor RXR-alpha (Homo sapiens) (P19793 whole entry, looked up): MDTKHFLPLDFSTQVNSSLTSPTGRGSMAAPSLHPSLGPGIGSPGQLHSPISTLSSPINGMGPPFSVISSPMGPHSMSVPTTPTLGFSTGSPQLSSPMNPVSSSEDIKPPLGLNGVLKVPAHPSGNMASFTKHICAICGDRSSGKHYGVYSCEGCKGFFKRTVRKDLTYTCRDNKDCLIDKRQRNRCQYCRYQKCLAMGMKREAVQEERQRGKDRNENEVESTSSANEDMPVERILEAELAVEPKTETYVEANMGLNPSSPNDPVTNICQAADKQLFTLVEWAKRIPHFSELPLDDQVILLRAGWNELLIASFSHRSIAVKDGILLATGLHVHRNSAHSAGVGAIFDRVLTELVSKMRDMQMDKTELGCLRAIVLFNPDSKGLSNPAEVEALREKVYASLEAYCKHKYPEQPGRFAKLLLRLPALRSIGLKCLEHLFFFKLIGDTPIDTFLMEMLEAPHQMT
Sequence of Bile acid receptor (Homo sapiens) (Q96RI1 whole entry, looked up): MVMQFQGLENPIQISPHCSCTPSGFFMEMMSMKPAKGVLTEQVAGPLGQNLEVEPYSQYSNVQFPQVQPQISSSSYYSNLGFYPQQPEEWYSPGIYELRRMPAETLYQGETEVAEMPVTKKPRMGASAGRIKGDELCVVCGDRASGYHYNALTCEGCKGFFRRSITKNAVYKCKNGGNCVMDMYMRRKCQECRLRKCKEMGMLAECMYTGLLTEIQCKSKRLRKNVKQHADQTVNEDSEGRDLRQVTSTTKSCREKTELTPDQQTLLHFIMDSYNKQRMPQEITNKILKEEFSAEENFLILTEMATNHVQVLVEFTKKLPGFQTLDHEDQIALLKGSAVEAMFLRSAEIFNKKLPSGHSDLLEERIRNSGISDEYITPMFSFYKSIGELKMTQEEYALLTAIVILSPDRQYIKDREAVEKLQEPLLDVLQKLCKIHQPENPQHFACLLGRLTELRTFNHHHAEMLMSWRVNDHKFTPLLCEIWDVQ
Sequence of Peroxisome proliferator-activated receptor delta (Homo sapiens) (Q03181 whole entry, looked up): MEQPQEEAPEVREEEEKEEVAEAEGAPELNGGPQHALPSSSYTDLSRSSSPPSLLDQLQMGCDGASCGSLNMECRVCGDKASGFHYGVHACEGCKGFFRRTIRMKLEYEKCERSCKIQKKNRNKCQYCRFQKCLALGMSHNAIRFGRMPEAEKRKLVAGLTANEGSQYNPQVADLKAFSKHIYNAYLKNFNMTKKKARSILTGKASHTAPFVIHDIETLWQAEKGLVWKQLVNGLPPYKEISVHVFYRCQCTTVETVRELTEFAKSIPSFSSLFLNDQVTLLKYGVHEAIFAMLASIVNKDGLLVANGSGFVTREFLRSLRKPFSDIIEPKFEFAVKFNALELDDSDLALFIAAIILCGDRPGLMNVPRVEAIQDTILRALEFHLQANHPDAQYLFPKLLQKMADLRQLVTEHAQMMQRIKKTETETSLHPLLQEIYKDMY
Sequence of Vitamin D3 receptor (Homo sapiens) (P11473 whole entry, looked up): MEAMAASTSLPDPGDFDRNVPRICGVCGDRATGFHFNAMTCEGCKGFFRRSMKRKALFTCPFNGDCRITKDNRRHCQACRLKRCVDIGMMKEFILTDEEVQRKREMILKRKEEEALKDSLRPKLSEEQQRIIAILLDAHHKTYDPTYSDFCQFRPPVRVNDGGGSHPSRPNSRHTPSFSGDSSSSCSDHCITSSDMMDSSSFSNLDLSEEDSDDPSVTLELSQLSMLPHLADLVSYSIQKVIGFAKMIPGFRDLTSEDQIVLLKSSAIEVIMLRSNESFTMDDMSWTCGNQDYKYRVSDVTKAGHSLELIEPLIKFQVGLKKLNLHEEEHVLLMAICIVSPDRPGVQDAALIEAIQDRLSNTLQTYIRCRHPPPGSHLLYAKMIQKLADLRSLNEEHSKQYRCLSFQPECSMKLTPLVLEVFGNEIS

On to `CCCCN(CCCC)CCC(O)c1cc2c(Cl)cc(Cl)cc2c2cc(C(F)(F)F)ccc12` (centres undefined), for which the Potency in test [1] is 33.5 µM (active); in test [4], 29.8 µM (active); in test [10], 29.8 µM (active); in [12] it was 23.9 µM (active). Besides, in test [2], the compound was called inactive. The Potency entry in test [3], in test [5], in test [6], in [7], in test [8] and in test [9] was “inactive” in each case. Besides, the Potency entry in test [11] is “inactive”.
For `Cn1cnc2ncnc(N)c21`, the Potency result in test [1], in [13], in test [3], in test [4], in test [14] and in test [6] was “inactive” in each case. The Potency result in test [7], in test [15], in [8], in [16], in test [10] and in [11] was “inactive” throughout. Moreover, the Potency result in [17], in [18] and in [12] was “inactive” throughout. Besides, the compound was called inactive in test [2].
For the compound `Cc1cccc(C)c1NC(=O)CN1CCN(CCCC(c2ccc(F)cc2)c2ccc(F)cc2)CC1`, the Potency in test [1] was 18.8 µM (active); in test [13], 21.1 µM (active); in [4], 26.6 µM (active); in [14], 29.8 µM (active); in test [19] it was 23.9 µM (active); in [10], 21.1 µM (active). The Potency in [12] is 21.3 µM (active). The Potency entry in test [5], in test [8] and in [9] was “inactive” in each case.
With `CCOC(=O)N1CCC(=C2c3ccc(Cl)cc3CCc3cccnc32)CC1`, the Potency in test [13] is 43.6 µM (active); in [4] it was 21.9 µM (active); in [15], 54.9 µM (active) and inactive; in test [19], 38.9 µM (active) and inactive; in [10], 6.86 µM (active) and 21.1 µM (active); in [12], 54.9 µM (active) and inactive. The Potency entry in test [5], in [6], in [8], in test [9], in test [11] and in test [18] was “inactive” each time.
In the case of `O=C(O)CCCCCCC(=O)O`, the Potency result in [13], in test [20], in test [4], in [14], in test [6] and in [7] was “inactive” in each case. For the same compound, the Potency result in [15], in test [8], in test [9], in [10], in test [11] and in test [17] was “inactive” each time. Further, the Potency entry in test [18] and in test [12] was “inactive” throughout.
With `COC(=O)CC(C)CCC=C(C)C` (centres undefined), the compound was called inactive in test [2]. The Potency entry in [20], in [4], in [14], in test [6], in test [7] and in [15] was “inactive” each time. For the same compound, the Potency result in test [19], in test [8], in test [9], in [16], in [11] and in test [12] was “inactive” throughout.
On to `C=C[C@](C)(O)CC[C@@H]1[C@@]2(C)CCCC(C)(C)[C@@H]2CC[C@@]1(C)O`, for which the outcome in test [2] was inactive. In addition, the Potency was 34.7 µM (active) in test [13]; 49 µM (active) in test [20]; 43.6 µM (active) in [15]; 24.5 µM (active) in test [11]; 43.6 µM (active) in test [12]. Besides, the Potency entry in test [8] and in [9] was “inactive” each time.
Consider `CC1(C)C(=O)N(Br)C(=O)N1Br`, for which the result in test [2] was inactive. The Potency result in test [13], in test [3], in [20], in test [4], in test [5] and in test [14] was “inactive” throughout. Further, the Potency entry in test [6], in [19], in test [8], in test [9], in [11] and in test [17] was “inactive” each time. In [12], the Potency entry is “inactive”.

The values above are taken from PubChem BioAssay (Tox21).
